According to PubChem BioAssay (NCI):
The panel holds about 83,000 compounds, 20% with a hit somewhere; the sample as a whole holds those more often.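 The endpoint reported here, percent growth, reads 100 for growth as untreated, 0 for no net growth and -100 for all cells dead.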 Values without a mark were called inactive. The source made the active and inactive calls. Rule for the calls: active = growth percent below 10; inactive = the rest.

Assays:
Test in all cases: NCI-60 one-dose screen, 48 h (100 = growth as untreated, 0 = no growth, -100 = all killed)
Settings in all cases: 10 µM unless noted
NCI-H23 lung = tested on: NCI-H23 lung
NCI-H226 lung = tested on: NCI-H226 lung
NCI-H322M lung = tested on: NCI-H322M lung
HOP-62 NSCLC = tested on: HOP-62 NSCLC
NCI-H460 lung = tested on: NCI-H460 lung
HOP-92 NSCLC = tested on: HOP-92 NSCLC
NCI-H522 lung = tested on: NCI-H522 lung
A549/ATCC NSCLC = tested on: A549/ATCC NSCLC
786-0 renal = tested on: 786-0 renal
COLO 205 colon = tested on: COLO 205 colon
DU-145 prostate = tested on: DU-145 prostate
K-562 leukemia = tested on: K-562 leukemia
MALME-3M melanoma = tested on: MALME-3M melanoma
MDA-MB-231 breast = tested on: MDA-MB-231 breast
RXF 393 renal = tested on: RXF 393 renal
SF-268 CNS = tested on: SF-268 CNS
SF-295 CNS = tested on: SF-295 CNS
SF-539 CNS = tested on: SF-539 CNS
UACC-257 melanoma = tested on: UACC-257 melanoma
M14 melanoma = tested on: M14 melanoma

SMILES	growth (NCI-H23 lung)	growth (NCI-H226 lung)	growth (NCI-H322M lung)	growth (HOP-62 NSCLC)	growth (NCI-H460 lung)	growth (HOP-92 NSCLC)	growth (NCI-H522 lung)	growth (A549/ATCC NSCLC)	growth (786-0 renal)	growth (COLO 205 colon)	growth (DU-145 prostate)	growth (K-562 leukemia)	growth (MALME-3M melanoma)	growth (MDA-MB-231 breast)	growth (RXF 393 renal)	growth (SF-268 CNS)	growth (SF-295 CNS)	growth (SF-539 CNS)	growth (UACC-257 melanoma)	growth (M14 melanoma)
O=c1ccc2c(ccc3ncccc32)o1	106%	104%	101%	109%	113%	112%	96%	98.2%	110%	107%	117%	113%	121%	120%	95%	113%	90.4%	106%	110%	128%
CCc1ccc(Cc2cnc(NC(=O)c3cc(C)oc3C)s2)cc1	52.8%	66.3%	56.8%	56.9%	18.6%	45%	19.6%	34.7%	41.2%	48.6%	60.2%	14.6%	56%	57.8%	15.4%	48.6%	31.8%	31.2%	52.1%	21.4%
O=C(COc1ccc(/C=C2\Oc3ccccc3C2=O)cc1)Nc1nccs1	87.6%	89.8%	89.3%	86.8%	107%	34.3%	-30.2% (active)	97.5%	88.1%	107%	109%	70.1%	98.1%	76.6%	95.5%	75.1%	116%	99.9%	113%	105%
COc1ccc(C2CC(=O)Oc3c(OC)c4c(c(OC)c32)OCO4)cc1 (centres undefined)	98.1%	112%	90.1%	84.9%	107%	101%	85.7%	97.6%	100%	103%	112%	61.1%	94.5%	100%	99.6%	99.3%	102%	98.6%	101%	98.8%
C=C(CNCCO)[C@@H]1CC[C@]2(CO)CC[C@]3(C)[C@H](CC[C@@H]4[C@@]5(C)CCC(NCCO)C(C)(C)[C@@H]5CC[C@]43C)[C@@H]12 (some centres undefined)	95.5%	96.5%	89.2%	93.4%	50.3%	65.5%	66.6%	61.4%	67.4%	62.5%	79.2%	0.374% (active)	61.8%	51.4%	57.4%	69.1%	80.8%	70.8%	77.9%	14.3%
Cc1nc2ccccc2c(/C=C/c2ccc(Br)cc2)c1C(=O)/C=C/c1ccccc1	8.31% (active)	25.1%	35.3%	-35.1% (active)	-56.4% (active)	53.1%	-34.9% (active)	14.8%	2.23% (active)	-29.5% (active)	-3.75% (active)	7.54% (active)	-28.4% (active)	11.9%	-71.3% (active)	51.9%	4.22% (active)	-62.7% (active)	-4.07% (active)	6.49% (active)
COc1ccc(S(=O)(=O)N(C)c2oc(-c3ccc(Cl)cc3)nc2C#N)cc1	79.7%	94.9%	98.2%	82.7%	95.9%	77.2%	83%	87.3%	98.2%	97.9%	97.9%	20.3%	68.9%	87%	80.1%	82.7%	91.9%	82.9%	86.7%	53.8%
CCN1C(=O)N(CC)C2C1NN=c1s/c(=C\c3ccccc3)c(=O)n12 (centres undefined)	25.6%	59.1%	42.6%	38.2%	4.35% (active)	27.3%	-8.72% (active)	7.65% (active)	25.1%	-2.49% (active)	5.47% (active)	8.79% (active)	41.1%	2.86% (active)	32%	54.8%	5.04% (active)	-12.5% (active)	45.8%	8.9% (active)
COc1cc(C(=O)c2c(-c3ccccc3)oc3ccccc23)cc(OC)c1O	43.2%	52.8%	53.4%	38.2%	13.9%	55.4%	40.2%	47.3%	35.6%	123%	26%	17.4%	48.5%	59.7%	-2.49% (active)	59.9%	14.3%	8.35% (active)	73.2%	16.6%
CC(C)CCc1nc2ccc(NCc3ccc(OCCN4CCC(C)CC4)cc3)cc2[nH]1	94.9%	67.4%	99.2%	83.6%	100%	53.5%	102%	99.9%	76.6%	66%	89.4%	20.4%	32%	59.8%	61.6%	79.9%	90.4%	58%	96.3%	33.2%
O=C(/C=C/C12c3ccccc3C(c3ccccc31)C1C(=O)NC(=O)C12)c1cccs1 (centres undefined)	37.4%	73.4%	31.9%	41.3%	17.3%	37.1%	28%	43.5%	43.4%	44%	13.5%	16.8%	75.6%	51.6%	28.1%	32.9%	52.5%	53.9%	45.7%	48.2%
Cc1cc2c(c(C)n1)CN(C(=O)Nc1nc(-c3cncs3)ccc1N)C2	104%	107%	97.8%	99.6%	106%	90.1%	87.5%	111%	102%	110%	107%	101%	96.7%	113%	111%	101%	99.5%	86.5%	103%	104%
COC12C=C/C(=C(/C(=O)OCc3ccccn3)C(=O)CCCCCCCCC3(OC)C=C/C(=C(/C(=O)OCc4ccccn4)C(=O)CCCCCCCC1)O3)O2	-37.4% (active)	-69.4% (active)	-60% (active)	20%	-15.5% (active)	-59% (active)	-12.9% (active)	–	-72.5% (active)	-15.6% (active)	-24.5% (active)	-0.106% (active)	-60.1% (active)	7.85% (active)	-82.5% (active)	-8.87% (active)	-25.7% (active)	-28.3% (active)	11%	-23.3% (active)
CN(C)c1ccc(/C=C/C2=[N+](C)c3ccccc3C2(C)C)cc1	5.41% (active)	29.4%	28.7%	28.7%	20%	-19.9% (active)	18.5%	15.3%	25%	-76.2% (active)	25.3%	14.2%	-6.64% (active)	3.11% (active)	39.9%	20.9%	0.915% (active)	16.9%	12.6%	18.4%
